The full list was thinned out, with hits kept by preference.
Tg IFNy HTS: blocks Toxoplasma gondii growth in the presence of IFN-gamma | Toxoplasma gondii growth in IFN-gamma-treated host cells; hits give low values | activity change, negative = inhibition, % (concentration not given with the values) | hit rate 3.8% among 69,000 | AID 1259416; in the data active means activity change below about -70%, passing the limit was not always enough;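 further: host cells are HeLa cells infected with Toxoplasma gondii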
Of the large screens only hits and unclear results are named; the others gave an inactive call; ! = not confirmed by another sample.

O=C(NC[C@@]12COC[C@H]1CN(c1ncc(F)cn1)C2)c1cccnc1	none
Cc1ccc2c(C)c(C(=O)N3CCC(Cc4nnc(CO)n4C)CC3)oc2c1	none
COc1ccc(-c2nc(C)c(CCNC(=O)C(=O)Nc3ccccc3F)s2)cc1OC	none
Cc1cc(Nc2ccccn2)cc(C2CCCN(S(=O)(=O)c3ccc(F)cc3)C2)n1 (configuration not stated)	none
Cn1ccnc1CN1CCN2C[C@@H](Oc3cccc(F)c3)C[C@H]2C1	none
CCCC(=O)NCCc1csc(-c2cccc(F)c2)n1	none
Cc1ccccc1NC(=O)c1nnn(Cc2nc(-c3ccc(Cl)cc3)oc2C)c1C	none
CCN1c2cc(C)ccc2-n2cccc2C12CCN(S(=O)(=O)c1ccc(C(C)C)cc1)CC2	none
COc1ccc2c(c1)c(CC(=O)N1CCOCC1)c(C)n2C(=O)c1ccc(Cl)cc1	none
Cc1nc2c(nc(SCc3nc(-c4ccc(Cl)cc4)oc3C)n2C)c(=O)[nH]1	none
Cc1ccc(-c2nnc(SCC(=O)c3ccc4c(c3)n(C)c(=O)n4C)n2C)cc1	Tg IFNy HTS -98
COc1cccc(CNC(=O)c2nc(-c3ccc(C)cc3)n3c2CCCCC3)c1	Tg IFNy HTS -108
CCCNc1c(C(=O)OC)c(=O)[nH]c2c(Cl)cccc12	none
Cc1oc(-c2ccc(C(=O)NCCc3ccccc3)cc2)nc1CN1CCc2ccccc21	Tg IFNy HTS -127
Cc1ccc(-c2nc(Cn3nnc(-c4nc(-c5ccc(OC(C)C)cc5)no4)c3C)c(C)o2)cc1	none
CC(C)Cc1cc(CNC(=O)c2scc3c2OCCO3)no1	none
CCN1CCCC1CNC(=O)c1cc(C)c(C)c(S(N)(=O)=O)c1 (configuration not stated)	none
COc1ccc(-c2cnc(N)cn2)cc1Cl	Tg IFNy HTS -88
COC(=O)c1c(NCc2ccc(C)o2)c2cccc(Cl)c2[nH]c1=O	none
CCC(CC)C(=O)N1CCCn2cnc(CN3CCCC3=O)c2C1	none
O=C(O)CSCCCC(=O)Nc1ccc(Br)cc1	none
O=C(C1CCCO1)N1CCCN(S(=O)(=O)NCc2ccccc2)CC1 (configuration not stated)	none
COc1ccc(-c2nc(C)c(CCNC(=O)C3CCCCC3)s2)cc1OC	none
Cc1cc(OCC(=O)Nc2nc3ccc(S(C)(=O)=O)cc3s2)ccc1C(C)C	none
COC(=O)c1ccc2c(C(=Nc3ccc(N(C)C(=O)CN4CCN(C)CC4)cc3)c3ccccc3)c(O)[nH]c2c1	Tg IFNy HTS -77.7
c1csc(-c2[nH]ncc2-c2ccnc(N3CCOCC3)n2)c1	Tg IFNy HTS -106
CN[C@H](C(=O)N[C@H](C(=O)N(C)[C@H](/C=C(\C)C(=O)O)C(C)C)C(C)(C)C)C(C)(C)c1ccccc1	Tg IFNy HTS -71
COc1ccc(S(=O)(=O)Nc2ccc3c(c2)C(=O)N([C@H](C)CO)C[C@@H](C)[C@@H](CN(C)S(=O)(=O)c2ccc(Cl)cc2)OCCCC[C@@H](C)O3)cc1	Tg IFNy HTS -110.5
CC(=O)c1cccc(NC(=O)Nc2nc(SCc3ccc(F)cc3)ns2)c1	Tg IFNy HTS -107
COc1ccccc1CNC(=O)C[C@@H]1CC[C@@H]2[C@@H](COc3ccc(NC(C)=O)cc3C(=O)N2C)O1	none
CS(=O)(=O)N1Cc2ccccc2C2(CCN(C(=O)c3ccno3)CC2)C1	none
CCn1nc(C)cc1C(=O)N1CCCCC1CCn1ccnc1 (configuration not stated)	none
COc1ccc(-n2ccnc2CN2CCN(C(=O)c3ccccc3)CC2)cc1	none
O=C(NCCC(=O)N1[C@@H]2CC[C@H]1CC(O)C2)c1ccccc1F (some centres not stated)	none
Cc1cccc(Nc2nc(C(=O)Nc3cccc(Cl)c3)nc3ccccc23)c1	none
Cn1c(COc2ccc(CC3SC(=O)NC3=O)cc2)nc2ccccc2c1=O (configuration not stated)	none
N#Cc1cc2c(c3c1CCc1ccccc1-3)-c1ccccc1CC2	Tg IFNy HTS -80
COc1ccc2c(c1)NC1(CCN(S(=O)(=O)c3ccc(C)cc3C)CC1)c1cccn1-2	none
COc1cc(OC2CCN(C)CC2)ccc1Nc1ncc2c(n1)n(C1CCCC1)c(=O)n2C	none
O=C(COc1ccc(F)cc1)OCCN1CCOCC1	none
N#Cc1ccccc1-c1ccccc1C#N	none
CN(C)c1ccc(CNC(=O)c2nc(Nc3ccc(F)cc3)c3ccccc3n2)cc1	none
COc1ccc(-c2nc(C)ncc2C)cc1Cl	none
Cc1ccc(C)n1CCN1CCN(C(=O)c2cccc(C(F)(F)F)c2)CC1	none
COc1ccccc1CNC(=O)c1nc(Nc2ccc(F)cc2)c2ccccc2n1	none
CS(=O)(=O)NCC(=O)N1CCOC(CCCc2ccccc2)C1 (configuration not stated)	none
COc1cc2ncnc(Nc3ccc(F)c(Cl)c3)c2cc1OCCCN1CCOCC1	none
Nc1c2ccccc2nc2ccccc12	Tg IFNy HTS -73!
O=C(C1CC2(CCNCC2)CN1)N1CCN(c2nc3ccccc3o2)CC1 (configuration not stated)	none
Cc1oc(-c2ccc(C(=O)N3CCC(C)CC3)cc2)nc1CN1CCc2ccccc21	none
COc1ccc(-c2nc(Cc3noc(-c4ccccc4F)n3)c(C)o2)cc1	Tg IFNy HTS -113.2
CCN1C(=O)[C@@H]2CN(CCOC)C[C@@H]2C12CCN(S(=O)(=O)Cc1ccccc1)CC2	none
Cn1ccn2ncc(C(=O)NCC3OCCc4ccccc43)c12 (configuration not stated)	none
COC(=O)c1c(NCc2ccccc2F)c2cccc(Cl)c2[nH]c1=O	none
Fc1ccccc1CNc1nc(-c2nnc(-c3ccccc3)o2)nc2ccccc12	Tg IFNy HTS -75.8
Cc1ccccc1NC(=O)c1nnn(Cc2nc(-c3ccc(OC(C)C)cc3)oc2C)c1C	none
Cc1cc(C(=O)NCCC(=O)Nc2cccc3ccccc23)n[nH]1	none
COc1ccc(C(=O)N2CCN(c3cnn(C)c(=O)c3Cl)CC2)cc1OC	none
O=C(Nc1ccc(Cl)cc1)ONC(=O)c1ncc(C(F)(F)F)cc1Cl	none
CCN(CC)C(=O)Sc1nc2cc(Cl)ccc2s1	none
Clc1ccc(-c2cn[nH]c2C2CCCNC2)cc1 (configuration not stated)	none
CC(C)N(C)CC1COC2(COCCN(C(=O)N(C)C)C2)C1 (configuration not stated)	none
c1ccc2c(c1)OCC(c1csc3ncnc(N4CCCCC4)c13)O2 (configuration not stated)	Tg IFNy HTS -89.8
COc1ccc(OC)c(NC(=O)c2nnn(Cc3nc(-c4ccc(Cl)cc4)oc3C)c2C)c1	none
COCC#Cc1ccc2c(c1)O[C@H](CN(C)C(=O)C1CCOCC1)[C@H](C)CN([C@@H](C)CO)S2(=O)=O	none
CCN1C(=O)CCc2cc(NS(=O)(=O)c3ccc4c(c3)OCCO4)ccc21	none
CC(=O)Nc1ccc(S(=O)(=O)Nc2nc3ccccc3nc2Nc2ccc(C)cc2)cc1	none
CCOC(=O)[C@@]12CCCN(Cc3ccccn3)C[C@@H]1CN(C(C)C)C2	none
O=C(Sc1ccc(C(F)(F)F)cn1)c1cncc(C#Cc2ccccc2)c1	none
Cc1ccc(CNC(=O)Cn2ncc3c(N4CCCCC4)ncnc32)o1	none
O=C1NCC(c2ccccc2)Oc2ccccc21 (configuration not stated)	none
Fc1ccc(CNc2nc(-c3nnc(-c4ccccc4)o3)nc3ccccc23)cc1	none
COc1ccc(-c2cc(-c3ccccc3)nc(N)c2C#N)cc1OC	none
CC(C)Oc1ccc2c(=O)c(-c3ccccc3)coc2c1	none
CCCS(=O)(=O)N[C@@H]1C[C@@H](C(=O)OC)N(C)C1	none
OCCNc1ncnc2ccc(-c3cccc4[nH]ccc34)cc12	none
CC(NC(=O)C1CCN(c2ncnc3ccccc23)CC1)c1nc2ccccc2s1 (configuration not stated)	none

Screening results: PubChem, Broad Institute
